The panel holds about 83,000 compounds, 20% with a hit somewhere; the sample as a whole holds those more often.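 For each line, cells grew in 96-well plates with the test compound present at a single concentration for 48 hours.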 A number with no mark means an inactive call. The calls were made as follows: active = growth percent below 10; inactive = the rest.

The experiment relates to HL-60(TB) leukemia. Briefly: NCI-60 one-dose screen, 48 h (100 = growth as untreated, 0 = no growth, -100 = all killed). The following applies: 10 µM unless noted.
`Cc1nc(-c2cc3ccccc3oc2=O)ccc1C(=O)/C=C/c1ccccn1`: the growth was 32.9%.

On to `Cn1cc(CNc2nc3ccc(OC/C(=C/F)CN)cc3o2)ccc1=O`, for which the growth is 101%.

For `C(=C(\C1=NCCN1)n1cnc2ccccc21)/c1ccc2ccccc2c1`, the growth was 50.5%.

The values are drawn from PubChem BioAssay (NCI).
